The structures appear in SMILES notation. Inconclusive results are not listed. Where a call stands in place of a potency, no number is given. Active and inactive are the calls of the source. Calls come from the whole dose curve; as a rule, active = well fitted activation curve with a large enough effect in the main read-out, with a control signal flat (not every such curve was filed as active); inconclusive = small, poorly fitted or top-dose-only effect, or effect the other way, or a change in a side signal; inactive = flat fitted curve, though single readings scatter.

Chain of 3',5'-cyclic-AMP phosphodiesterase 4B (Homo sapiens) (Q07343 whole entry, looked up): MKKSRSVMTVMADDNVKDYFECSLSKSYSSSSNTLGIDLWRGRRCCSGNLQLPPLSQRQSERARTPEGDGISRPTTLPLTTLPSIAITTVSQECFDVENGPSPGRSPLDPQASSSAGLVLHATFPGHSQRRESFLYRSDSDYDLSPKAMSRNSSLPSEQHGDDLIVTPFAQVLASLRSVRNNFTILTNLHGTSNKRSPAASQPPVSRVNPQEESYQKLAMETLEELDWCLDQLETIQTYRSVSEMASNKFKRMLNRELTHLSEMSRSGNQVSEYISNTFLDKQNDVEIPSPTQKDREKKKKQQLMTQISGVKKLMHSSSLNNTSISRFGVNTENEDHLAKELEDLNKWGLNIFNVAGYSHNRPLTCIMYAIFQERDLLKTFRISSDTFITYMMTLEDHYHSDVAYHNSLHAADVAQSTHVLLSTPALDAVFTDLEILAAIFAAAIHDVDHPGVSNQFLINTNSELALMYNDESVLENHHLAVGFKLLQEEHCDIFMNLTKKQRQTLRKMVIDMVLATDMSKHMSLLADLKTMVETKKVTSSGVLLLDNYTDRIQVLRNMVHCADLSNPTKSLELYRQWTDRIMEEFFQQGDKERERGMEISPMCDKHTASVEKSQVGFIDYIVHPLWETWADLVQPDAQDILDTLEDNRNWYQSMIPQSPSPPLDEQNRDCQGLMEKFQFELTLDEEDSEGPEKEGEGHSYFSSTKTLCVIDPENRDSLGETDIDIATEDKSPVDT

This assay addresses 3',5'-cyclic-AMP phosphodiesterase 4B (Homo sapiens) (UniProt Q07343). Nature of the assay: qHTS Assay for Inhibitors of PDE-IV (AID 607). As to conditions: HEK293 ACTOne CNG channel cells, membrane potential fluorescence; series mostly up to 22.9 µM. The method, boiled down:
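Live HEK293 cells with a modified cyclic nucleotide-gated (CNG) channel report intracellular cAMP via membrane-potential dye fluorescence (ex 535/em 590 nm). Endogenous PDE-IV was targeted. Compounds were tested at up to 22.9 uM final; RO 20-1724 100 uM served as control.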
`N#Cc1cccc(-c2nc3cnc(N4CCOCC4)nc3n(C[C@H]3CCCO3)c2=O)c1`: the Potency result is “inactive”.

`COc1ccc(-c2nc3cnc(Nc4cccc(OC)c4)nc3n(C3CC3)c2=O)cc1`: the Potency entry is “inactive”.

As to `CN(C)c1ncc2nc(-c3ccc(F)cc3)c(=O)n(C[C@H]3CCCO3)c2n1`, the Potency result is “inactive”.

As to `CN(C)c1ccc(-c2cc(Nc3ccc(F)cc3)ncn2)cc1`, the Potency result was “inactive”.

For `COc1ncc2nc(C)c(=O)n(C3CC3)c2n1`, the Potency entry is “inactive”.

On to `CN(C)Cc1ccccc1-c1cc(N(C)Cc2ccco2)ncn1`, for which the Potency entry is “inactive”.

As for `CN(Cc1ccco1)c1ncncc1-c1ccccc1Cl`, the Potency entry was “inactive”.

With `CN1CCN(c2ncc3ncc(=O)n(C[C@H]4CCCO4)c3n2)CC1`, the Potency result was “inactive”.

On to `CN1CCN(c2ncc3nc(-c4cc(F)cc(F)c4)c(=O)n(C4CC4)c3n2)CC1`, for which the Potency result was “inactive”.

For `COCCn1c(=O)c(C)nc2cnc(Oc3ccc(OC)cc3)nc21`, the Potency result is “inactive”.

In the case of `CN(Cc1ccco1)c1ncncc1-c1ccoc1`, the Potency entry was “inactive”.

Turning to `CCNc1ncc2nc(-c3cn(C)c4ccccc34)c(=O)n(Cc3cccc(OC)c3)c2n1`, the Potency result was “inactive”.

For the compound `c1ccc(Nc2cc(-c3ccoc3)ncn2)cc1`, the Potency entry was “inactive”.

For the compound `Cn1c(=O)c(-c2cccs2)nc2cnc(OCc3ccccc3)nc21`, the Potency result is “inactive”.

Consider `Cn1c(=O)c(-c2cc(F)cc(F)c2)nc2cnc(N3CCOCC3)nc21`, for which the Potency entry is “inactive”.

Regarding `Cc1ccccc1-c1cc(N(C)C)ncn1`, the Potency result was “inactive”.

Regarding `COCCn1c(=O)c(-c2cc(F)cc(F)c2)nc2cnc(N3CCOCC3)nc21`, the Potency result was “inactive”.

`O=c1c(-c2ccc(F)cc2)nc2cnc(N3CCNCC3)nc2n1Cc1ccc(F)cc1`: the Potency result was “inactive”.

As to `COc1ncc2nc(-c3ccc(F)cc3)c(=O)n(C3CC3)c2n1`, the Potency entry is “inactive”.
